As usually defined, the cell viability is a read-out of living cells in per cent, often relative to untreated cells.

The structures appear in SMILES notation. Counter-ions that a name gives are not always drawn.

The experiment deals with MOLM14. As to the kind of experiment: cell viability relative to vehicle control; higher = less cytotoxic. Conditions: 10 µM; SRSF2 genotype: SRSF2 P95H/wt. In outline:
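CRISPR-edited mutant clones and isogenic wild-type clones from four leukaemia lines were screened against Selleck bioactive, kinase and epigenetic probe libraries, with identity-inconsistent compounds excluded. Each compound was acoustically dispensed at a single 10 µM dose into 384-well plates holding 2000 cells in 50 µL medium per well. After 48 h the supernatant was removed and CellTiter-Glo luminescence was read. Viability was expressed as percent of the on-plate vehicle control and analysed in Genedata Screener.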
Consider `CC(C)Cc1ccc(C(C)C(=O)O)cc1` (stereo not given) [Ibuprofen (Advil)], for which the cell viability came to 100%. Then `COCCOc1cnc2ccn([C@H](C)c3nnc4c(F)cc(-c5cnn(C)c5)cn34)c(=O)c2c1`, with 96.7%. Then `CC(=O)O[C@H]1C(=O)[C@@]2(C)[C@H]([C@H](OC(=O)c3ccccc3)[C@]3(O)C[C@H](OC(=O)[C@H](O)[C@@H](NC(=O)c4ccccc4)c4ccccc4)C(C)=C1C3(C)C)[C@]1(OC(C)=O)CO[C@@H]1C[C@@H]2O` [Paclitaxel (Taxol)], with 9.66%; and `O=C[C@H](O)[C@H]1OC(=O)[C@@H](O)[C@H]1O` [D-Glucurone], with 88.8%; and `CC(Oc1cc(-c2cnn(C3CCNCC3)c2)cnc1N)c1c(Cl)ccc(F)c1Cl` [(S)-crizotinib], with 78.2%. Then `CCS(=O)(=O)N1CCC([C@@H](C)n2c(C)c(C(=O)NCc3c(OC)cc(C)[nH]c3=O)c3ccccc32)CC1`, with 100%.

Take `C#Cc1cccc(Nc2ncnc3cc4c(cc23)OCCOCCOCCO4)c1` [Icotinib]: the cell viability came to 92.3%.

For `COc1cc(Nc2c(C#N)cnc3cc(OCCCN4CCN(C)CC4)c(OC)cc23)c(Cl)cc1Cl` [Bosutinib (SKI-606)], the cell viability was determined as 7.61%. The same measure for `COC(=O)N[C@H](C(=O)N1CC2(CC2)C[C@H]1c1nc(-c2ccc3c(c2)C(F)(F)c2cc(-c4ccc5[nH]c([C@@H]6[C@H]7CC[C@H](C7)N6C(=O)[C@@H](NC(=O)OC)C(C)C)nc5c4)ccc2-3)c[nH]1)C(C)C` [Ledipasvir (GS5885)]: 73.7%; for `Clc1ccc(CSC(Cn2ccnc2)c2ccc(Cl)cc2Cl)cc1` (stereo not given) [Sulconazole Nitrate]: 45.7%; for `COc1ccc2c(c1)c(CC(=O)OCC(=O)O)c(C)n2C(=O)c1ccc(Cl)cc1` [Acemetacin (Emflex)]: 95.4%.

Turning to `CC(C)(O)C1CCC(C)(C2C(O)CC3(C)C4CC(O)C5C(C)(C)C(O)CCC56CC46CCC23C)O1` (stereo not given) [Cyclogalegenol], the cell viability amounted to 94%. Then `Cc1cc(Cn2cnc3c2CC(C(=O)O)N(C(=O)C(c2ccccc2)c2ccccc2)C3)ccc1N(C)C` (stereo not given), with 94.9%.

Regarding `CC[C@H](NC(=O)[C@H](C)NC)C(=O)N1C[C@@H](O)C[C@H]1Cc1c(-c2[nH]c3cc(F)ccc3c2C[C@@H]2C[C@H](O)CN2C(=O)[C@H](CC)NC(=O)[C@H](C)NC)[nH]c2cc(F)ccc12`, the cell viability stood at 61.6%. The same measure for `NCCCCCC(=O)O`: 103%; for `Cc1ccc(NC(=S)NNc2c([N+](=O)[O-])cc(C(F)(F)F)cc2[N+](=O)[O-])cc1Cl`: 89.3%; for `CCCCCCCCCC(C)=O` [Methylnonylketone]: 97.7%. Then `CC(C)n1nccc1-c1ncccc1COc1cccc(O)c1C=O` [Voxelotor(GBT440, GTx011)], with 85.8%; and `O=c1cc(CN2CCOCC2)occ1OCCCCCSc1ccnc2cc(C(F)(F)F)ccc12`, with 58.9%; and `CCCOC(=O)c1cc(O)c(O)c(O)c1` [Propyl gallate], with 97.6%.

For `Cn1c2ccccc2c2c3c(c4c5ccccc5n(CCC#N)c4c21)CNC3=O`, the cell viability stood at 42.6%. `CC(C)c1ccccc1Cc1cc(C(=O)Nc2ccc(S(=O)(=O)c3ccccc3C(C)(C)C)cc2)c(O)c(O)c1O`: the cell viability amounted to 4.45%. On to `COc1ccc2cc1Oc1ccc(cc1)C[C@H]1c3cc(c(OC)cc3CCN1C)Oc1c(O)c(OC)cc3c1[C@H](C2)N(C)CC3` [Fangchinoline], for which the cell viability worked out at 0.48%. For `CC(C)C(=O)Oc1ccc(CO)cc1[C@H](CCN(C(C)C)C(C)C)c1ccccc1` [Fesoterodine Fumarate], the cell viability was found to be 102%. The same measure for `COc1ccc2c(c1)c(CC(=O)O)c(C)n2C(=O)c1ccc(Cl)cc1` [Indometacin Sodium]: 105%; for `Nc1cccc(S(=O)(=O)N2CCCN(S(=O)(=O)c3ccc4c(c3)OCCO4)CC2)c1`: 90.5%. Then `Cc1cc(-c2ncc(CC(=O)Nc3ccc(-c4cnccn4)cn3)cc2C)ccn1`, with 48.8%; and `CC(C)(O)C1CCC(C)(C2C(O)CC3(C)C4CC(OC5OC(CO)C(O)C(O)C5O)C5C(C)(C)C(OC6OCC(O)C(O)C6O)CCC56CC46CCC23C)O1` (stereo not given) [Astragaloside A], with 106%; and `O=c1[nH]cnc2c1ncn2[C@H]1C[C@H](O)[C@@H](CO)O1` [2'-Deoxyinosine], with 105%. The same measure for `CCN(CC)C(=O)C1(c2ccccc2)CC1CN` (stereo not given) [Milnacipran HCl]: 102%. With `Clc1ccc(COC(Cn2ccnc2)c2ccc(Cl)cc2Cl)cc1` (stereo not given) [Econazole nitrate (Spectazole)], the cell viability came to 58.2%. Then `COc1cc(C(=O)OCCCCNC(=N)N)cc(OC)c1O` [Leonurine], with 95.2%. Turning to `C[C@@H](Oc1ccc2[nH]nc(/C=C/c3cnn(CCO)c3)c2c1)c1c(Cl)cncc1Cl`, the cell viability amounted to 0.8%. For `COc1ccccc1S(=O)(=O)Nc1ccc2c(c1)CN(C)C(=O)N2`, the cell viability turned out to be 33.4%. The same measure for `Clc1cccc(CN=C2Nc3ccccc3NC23CCNCC3)c1` [Liproxstatin-1]: 68.9%. The same measure for `O=C(O)c1ccc(O)c2ncccc12`: 98.9%; for `CO[C@H]1C[C@@H]2CC[C@@H](C)[C@@](O)(O2)C(=O)C(=O)N2CCCC[C@H]2C(=O)O[C@H]([C@H](C)C[C@@H]2CC[C@@H](OP(C)(C)=O)[C@H](OC)C2)CC(=O)[C@H](C)/C=C(\C)[C@@H](O)[C@@H](OC)C(=O)[C@H](C)C[C@H](C)/C=C/C=C/C=C/1C` [Deforolimus (MK-8669)]: 54.2%; for `Cc1ccc(-c2n[nH]c3c2C(c2cccc(O)c2)N(c2ccc(C(=O)O)cc2)C3=O)cc1` (stereo not given): 100%.

As for `C=C(C(=O)O)C1CCC(C)C2CCC(C)=CC12` (stereo not given) [Artemisic acid], the cell viability is 104%. Take `CC(C)c1ccc(NC(=O)Cn2cnc3c2c(=O)n(C)c(=O)n3C)cc1`: the cell viability was determined as 95.1%.
